In the supplement of paper PMC6555819:

Legend:
Experiment in all cases: PBM binding z-score (relative to random genomic background probes); higher = stronger binding; sequences stand for … in GC…GCGATTGACAGCGTAGAATGAAGG
[1] = test system: FXR:RXRa (NR concentration 270 nM, RXRa partner concentration 90 nM)
How it was run: (§1)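 For binding z-scores, the reference was random background probes on custom Agilent 4×180K protein-binding microarrays. These arrays were incubated 1 h with ligand-free nuclear receptor dimers in PBS pH 7.4, 2% milk, 0.02% Triton X-100, 1 mM DTT, 0.2 mg/mL BSA and 0.4 mg/ml salmon testes DNA. Fluorescence was scanned after antibody detection of each partner (one per run) and regression-normalized.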

[2] = test system: LXRa:RXRa (NR concentration 270 nM, RXRa partner concentration 90 nM)
How it was run: as §1

[3] = test system: LXRa homodimer (NR concentration 270 nM)
How it was run: as §1

[4] = test system: LXRb:RXRa (NR concentration 270 nM, RXRa partner concentration 90 nM)
How it was run: as §1

[5] = test system: LXRb homodimer (NR concentration 270 nM)
How it was run: as §1

[6] = test system: PPARa:RXRa (NR concentration 270 nM, RXRa partner concentration 90 nM)
How it was run: as §1

[7] = test system: PPARg:RXRa (NR concentration 180 nM, RXRa partner concentration 90 nM)
How it was run: as §1

[8] = test system: PPARg:RXRa 270nM:90nM, anti-RXR (NR concentration 270 nM, RXRa partner concentration 90 nM)
How it was run: as §1

[9] = test system: PPARg:RXRa 30nM:10nM, anti-RXR (NR concentration 30 nM, RXRa partner concentration 10 nM)
How it was run: as §1

[10] = test system: PPARg:RXRa 90nM:30nM, anti-RXR (NR concentration 90 nM, RXRa partner concentration 30 nM)
How it was run: as §1

[11] = test system: PPARg:RXRa DBDmut IVT, anti-RXR (DBD mutation: RXRa K156A/R161A, NR concentration 270 nM, RXRa partner concentration 90 nM)
How it was run: as §1

[12] = test system: PPARg:RXRa IVT, anti-PPARg (NR concentration 270 nM, RXRa partner concentration 90 nM)
How it was run: as §1

[13] = test system: PPARg DBDmut:RXRa IVT, anti-PPARg (DBD mutation: PPARg1 K132A/R137A, NR concentration 270 nM, RXRa partner concentration 90 nM)
How it was run: as §1

[14] = test system: PPARg DBDmut IVT, anti-PPARg (DBD mutation: PPARg1 K132A/R137A, NR concentration 270 nM)
How it was run: as §1

[15] = test system: PPARg homodimer (NR concentration 180 nM)
How it was run: as §1

[16] = test system: PXR:RXRa (NR concentration 270 nM, RXRa partner concentration 90 nM)
How it was run: as §1

[17] = test system: PXR homodimer (NR concentration 270 nM)
How it was run: as §1

[18] = test system: RARa:RXR (NR concentration 270 nM, RXRa partner concentration 90 nM)
How it was run: as §1

[19] = test system: RARa homodimer (NR concentration 270 nM)
How it was run: as §1

[20] = test system: RARb:RXRa (NR concentration 270 nM, RXRa partner concentration 90 nM)
How it was run: as §1

Sequence	PBM binding z-score [1]	PBM binding z-score [2]	PBM binding z-score [3]	PBM binding z-score [4]	PBM binding z-score [5]	PBM binding z-score [6]	PBM binding z-score [7]	PBM binding z-score [8]	PBM binding z-score [9]	PBM binding z-score [10]	PBM binding z-score [11]	PBM binding z-score [12]	PBM binding z-score [13]	PBM binding z-score [14]	PBM binding z-score [15]	PBM binding z-score [16]	PBM binding z-score [17]	PBM binding z-score [18]	PBM binding z-score [19]	PBM binding z-score [20]
TGAAAGAGGTTATAAGATCAGGGAACGTTGCAAA	2.03	1.91	-0.395	1.33	-0.331	2.91	1.11	1.46	0.81	1.12	-0.304	0.748	-0.617	0.266	0.0455	0.781	-0.571	1.59	-0.227	1.56
AGAATGAGGTTACCAATGATCAGGGAAACGCTTG	1.77	3.21	-0.495	1.67	-0.399	3.33	2.55	2.4	1.21	1.7	3.69	3.24	1.14	0.416	0.494	1.05	-0.11	1.83	0.362	2.03
TATACAGGGTCAAAGGCCAGACTACGAATGTCGA	7.5	6.15	2.32	4.84	2.22	6.39	8.41	7.38	5.4	7.02	2.56	5.03	3.07	1.98	2.4	4.42	0.626	6.23	1.41	4.56
ATCTCTAGGTACCAAGTTCAGTGAAAGAGAGGAC	0.701	0.609	0.346	0.651	0.845	0.892	0.678	1.23	0.604	1.03	0.464	0.878	1.07	0.989	0.548	1.42	1.37	0.711	0.57	1.28
TCTAGCAGGCAAGAGGGTCACTCAAGAGGTACGG	0.555	0.86	-0.678	1.18	-1.24	2.25	1.01	1.76	1.7	1.82	0.584	0.0219	-0.412	-0.872	0.722	1.62	-0.663	2.3	-0.406	1.92
CCTAGCAGGCCAATCTGGGTCACTCGAGGCTTGA	-0.0192	1.35	-0.447	0.667	-1	2.98	1.69	1.96	0.0407	1.13	4.16	4.75	-0.336	0.34	1.39	1.1	-0.592	1.85	-0.324	1.56
CTACCAAGGTGTACAAGGTCGTTGATTACTATTC	0.534	0.766	0.255	1.26	-0.288	1.31	0.268	0.583	-0.154	0.498	0.458	0.771	0.278	0.0269	0.61	1.61	1.18	1.47	0.124	0.901
CGAACTGGGTCAAGGACAGTGAATCTCCGCACGC	2.51	1.36	-0.258	1.24	-0.484	4.39	6.95	6.03	2.89	5.37	7.45	7.82	5.86	3.4	1.92	1.28	-0.104	1.94	0.123	3.39
ACTAGCAGGCCAAGTTTGGCTCACTCAAACAAAG	-0.477	-0.516	-0.635	-0.722	-0.853	-0.363	-0.294	-0.625	-0.674	-0.715	0.281	0.0532	-0.751	-1.04	-0.78	-0.576	-0.582	-0.454	-0.674	0.218
ATATGTAGGTTAGCTGGGGTCGTTCAGACTAGGC	1.41	3.09	0.399	2.71	0.5	3.82	3.96	3.57	1.33	2.73	6.38	6.16	1.24	1.41	0.751	4.69	1.3	2.76	0.512	1.51
TCATATCGGTAAACAGGTGAAAGTCCGTAAGTTA	0.957	0.857	0.341	0.799	0.0218	1.89	1.04	2.91	4.03	3.5	2.55	2.3	0.278	0.853	0.999	0.657	0.286	0.933	1.19	0.764
TATACAGGGTCAAATGCCAGAGTACGAATGTCGA	7.66	6.63	3.82	5.33	3.42	6.33	7.57	6.6	3.95	5.73	2.62	4.6	3.56	3.07	3.17	4.3	1.12	5.47	1.22	4.55
ATCTATAGGTAACCAAGTTCAGTGAATGCCGAAC	0.275	0.814	0.873	0.556	0.386	1.01	0.856	0.848	0.142	0.641	2.37	1.81	0.555	1.09	0.665	2.46	2.08	0.857	0.671	1.3
TCTTGTAGATCAAGCAGGTTAAGTAAGCCTGAGT	0.318	0.3	-0.426	0.29	-0.426	0.576	-0.618	1.2	2.3	1.78	1.68	0.377	0.298	-0.27	0.192	0.295	0.247	0.198	-0.203	0.138
ATTAGTTGGTCAGCTGAGGTCACACACAATTCGG	3.77	3.68	3.19	3.95	1.13	3.96	2.32	2.81	1.44	2.13	2.22	3.28	0.989	1.49	3.67	5.59	2.59	4.84	2.74	3.72
CCTTACGGGTCACGAGGGTATAGCACGACGAGCG	6.44	4.54	-0.0656	3.48	-0.518	5.73	6.45	6.17	2.67	5.26	3.29	5.07	0.569	0.0491	2.12	4.23	-0.0662	4.88	0.889	4.44
CGAACTAGGTCATCCAGGACAGTGATTACATTGA	4.19	2.8	0.631	2.2	-0.108	4.62	7.63	6.33	3.95	5.79	8.17	8.1	1.9	1.24	1.15	1.95	1.25	2.17	0.703	3.98
CCTAACGGGTCACTGACAGGTTATAGCATTTGGA	4.16	3.46	0.268	2.65	-0.0444	4.42	3.07	3.01	0.84	1.88	2.22	2.71	-0.265	-0.262	2.61	3.02	0.336	4.05	1.31	3.48
TCTCGGAGGACACGCAGGTCAGAGCTTTCCAGAG	0.587	0.453	-0.198	0.321	-1.1	1.22	-0.00527	0.98	1.99	1.12	1	0.776	-0.915	-1.54	0.365	1.1	0.213	1.15	-0.493	2.67
CAAACTATGTCACCGGAAGGTCAAAGTCCGCATG	3.73	3.78	4.13	3.89	1.52	4.37	3.69	4.08	1.4	2.98	5.08	5.25	0.711	1.64	3.93	4.29	2.1	4.93	2.43	3.7
CTAGAAAGGTCGGTTGAGGTGAGTATACGGATAA	3.11	1.64	-0.0561	1.64	-0.0428	2.6	0.509	1.1	0.117	0.585	0.237	1.18	0.0511	0.00122	1.34	3.37	0.245	2.6	0.889	3.03
CGAACTAGGTCAGAACAGGATAGTGAAGGATGAT	1.16	0.877	-0.252	0.463	-0.465	3.33	5.21	4.24	1.75	3.34	7.17	7.33	2.09	2.21	1.07	0.283	0.0335	1.12	0.743	2.97
GCATATAGGTAATAAAAGGTGAAAGTCCGATTGT	1.12	4.97	0.418	1.97	-0.165	2.47	1.65	2.12	0.664	1.72	3.99	3.33	0.83	0.676	1.38	0.771	0.163	2.04	0.974	1.12
AGTCAAAGTTCACTACGTAACGTAAGATTCAGCT	5.22	4.81	2.75	3.23	1.32	3.94	5.52	5.28	2.81	4.64	0.373	1.98	1.52	1.04	1.69	3.72	2.5	2.71	1.15	4.47
ACAGACAGGTGAGTGAAGGTTACTCAGCTGGACG	0.506	0.708	-0.297	-0.125	-0.739	0.764	0.848	0.505	-0.0853	0.0538	0.352	1.16	0.332	0.037	0.138	0.646	-0.03	0.952	0.201	1.15
ATATGTAAGTTAAGGGTCATTCAGGTTGGTTCGC	4.42	4.64	3.27	4.11	1.56	5.03	6.82	7.16	6.71	7.81	1.13	3.7	1.79	1.39	4.41	5.17	2.93	4.86	1.97	3.42
CGAACGAGGGCATGAGTTCATAGCAAATGCCGAT	2.26	2.23	1	1.51	-0.903	3.24	2.37	2.91	0.55	2.23	3.09	2.4	-0.0442	-0.857	0.292	4.74	7.66	2.71	-0.81	3.01
AGAATGAGGTTAAGATCAGCGAAACAGAATACAT	2.2	1.69	-0.0518	1.54	-0.0572	3.72	2.3	2.38	0.794	1.74	1.69	2.37	1.19	0.858	-0.266	0.978	0.422	1.82	0.555	1.83
CGTCCAAGGTCATAGGAGGTCTGTGAAGACAGAT	7.54	5.3	0.925	4.01	0.481	5.64	4.98	5.2	1.89	3.88	2.76	3.51	0.436	0.0298	2.07	4.86	1.09	4.27	0.26	5.05
